Screening results (PubChem)
Shown are actives, neighbours in structure and some others; about 1.3% of the full set was active somewhere.
KLK7 zymogen act: activators of human kallikrein-7 zymogen | activation, % at 7 µM | actives 0.9% (n = 370,000) | AID 652039 | P49862 | purified proKLK7, EDANS-DABCYL substrate fluorescence; 100% is mature enzyme control, 0% vehicle;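 active = activation above the mean of all tested compounds plus 3 SD, computed per campaign excluding outliers beyond control limits, cut at about 13% in these data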
NPR2 activator: GC-B (human) receptor activation; activation, % at 10 µM; actives 0.11% (n = 370,000); P20594; HEK293-GC-B cells, CNP EC30, cGMP TR-FRET; 0% at EC30 CNP, 100% saturating CNP;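 active = activation at 10 µM reaching about 35% in either raw or pattern-adjusted values, limit read from the data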
NPR1 activator: GC-A (human) enzyme activation. AID 1671463. actives 0.14% (n = 370,000). HEK293 GC-A cells, cGMP TR-FRET, EC30 ANP; 0% at EC30 ANP, 100% saturating ANP. activation, % at 10 µM. P16066; in the data active = activation above about 40%
Target sequence (P16066 whole entry, looked up): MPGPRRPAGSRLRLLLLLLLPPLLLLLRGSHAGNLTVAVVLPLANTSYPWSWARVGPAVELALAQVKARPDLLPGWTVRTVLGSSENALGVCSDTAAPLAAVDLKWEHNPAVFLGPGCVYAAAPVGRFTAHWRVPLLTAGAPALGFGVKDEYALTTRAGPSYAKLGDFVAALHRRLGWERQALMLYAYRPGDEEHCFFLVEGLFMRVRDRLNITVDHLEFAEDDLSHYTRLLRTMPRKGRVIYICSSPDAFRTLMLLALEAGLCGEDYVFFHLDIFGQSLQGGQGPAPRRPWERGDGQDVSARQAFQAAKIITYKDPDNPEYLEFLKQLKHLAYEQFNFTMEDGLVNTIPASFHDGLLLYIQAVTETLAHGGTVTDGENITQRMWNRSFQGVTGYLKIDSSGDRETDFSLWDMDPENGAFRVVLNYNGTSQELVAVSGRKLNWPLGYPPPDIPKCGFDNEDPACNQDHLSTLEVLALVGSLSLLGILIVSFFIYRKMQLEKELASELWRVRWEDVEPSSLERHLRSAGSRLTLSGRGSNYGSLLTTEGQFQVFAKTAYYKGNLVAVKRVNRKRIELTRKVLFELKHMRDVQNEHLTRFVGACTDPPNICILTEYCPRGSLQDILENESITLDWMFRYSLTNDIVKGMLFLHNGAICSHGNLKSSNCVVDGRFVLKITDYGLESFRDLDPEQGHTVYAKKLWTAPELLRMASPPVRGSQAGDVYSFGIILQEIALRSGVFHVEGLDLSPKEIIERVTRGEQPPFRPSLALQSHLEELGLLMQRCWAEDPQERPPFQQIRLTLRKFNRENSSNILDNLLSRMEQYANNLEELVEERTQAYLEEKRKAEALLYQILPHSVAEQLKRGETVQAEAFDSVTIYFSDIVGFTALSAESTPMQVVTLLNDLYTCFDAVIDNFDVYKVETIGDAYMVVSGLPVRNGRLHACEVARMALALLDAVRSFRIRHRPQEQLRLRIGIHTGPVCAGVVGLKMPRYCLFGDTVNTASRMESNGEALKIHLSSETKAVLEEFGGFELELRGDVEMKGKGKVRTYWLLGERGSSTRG
HIF activator: HIF pathway transcriptional activation; U2OS HRE-luciferase reporter, luminescence; normalized: DMSO 0%, desferrioxamine 100%; activation, % at 7.5 µM (by protocol); actives 0.32% (n = 300,000);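 active = mean activation of at least 10% of the iron chelator positive control signal, with at least half of replicates also reaching 10%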
* hit, by the source's call; . = no result shown.

SMILES | KLK7 zymogen act | NPR2 activator | NPR1 activator | HIF activator
O=C(Nc1ccccc1F)c1coc(=O)c(Br)c1 | -4.3 | -0.4 | 25.6 | 0.3
Cn1nccc1C(=O)N/N=C/c1c(O)ccc2ccccc12 | -5.4 | -1.8 | -5.2 | 101.1*
Cc1nc(C(=O)Nc2ccc(Cl)cc2Cl)nn1-c1cc(OC(C)C)c(Cl)cc1Cl | 0.7 | -0.5 | 9.9 | 14.8*
O=C(CCCc1ccccc1)Nc1ccccn1 | 0.3 | 3.8 | 4.0 | 15.0*
NC(=NCCc1c[nH]c2ccccc12)NC(=O)OCc1ccccc1 | -0.2 | -6.2 | -8.3 | .
CCCCOC(=O)c1ccc(NC(=O)C(=O)NCc2cccnc2)cc1 | -0.4 | -0.8 | 2.5 | 25.1*
Cn1cc(C(=O)N/N=C/c2c(O)ccc3ccccc23)ccc1=O | -5.3 | -5.6 | -7.2 | 87.7*
COC(=O)[C@H]1C[C@@]2(C3C=CC=C3)c3ccccc3N[C@H]2N1 | 0.0 | -2.2 | -0.2 | .
Cc1ccc(OC(=O)c2sc(Cl)nc2C)cc1C | -0.4 | 6.4 | 71.4* | 0.2
COc1ccc(/C=C/S(=O)(=O)NCc2ccccc2)c(CNC(=O)OC(C)(C)C)c1 | 0.2 | 3.2 | -3.5 | .
Oc1ccccc1/C=N/Nc1ncc(Br)cn1 | -0.3 | -20.0 | -31.8 | 33.5*
O=[N+]([O-])c1c(Nc2ccccc2O)cc(Cl)c2nonc12 | 0.3 | 42.4* | 39.6 | -39.1
O=C(COc1ccccc1)N(Cc1cccc(F)c1)C1CCS(=O)(=O)C1 (stereo not given) | -0.3 | 3.6 | 0.8 | 18.4*
Cc1cc(C)cc(N(CC(=O)NC2CCC(C)CC2)S(=O)(=O)c2ccc(Br)s2)c1 (stereo not given) | -0.4 | -5.9 | -5.8 | .
O=C(CCCCCN1C(=O)c2ccccc2C1=O)Nc1ccccc1 | -0.4 | 0.6 | -1.0 | 0.2
O=C(O)c1cc(NN=Nc2ccc(Br)cc2)cc([N+](=O)[O-])c1 | 0.2 | -10.2 | 43.1* | -0.2
CNc1cnc(-c2ccc(O)c(OC)c2)cn1 | 1.2 | -0.6 | -3.1 | .
CCOC(=O)N1CCN(C(=O)C[C@H]2C[C@@]3(C(=O)OC)C(=C[C@H](C(C)(C)C)O[C@@H]3C)N(CCc3ccc(OC)c(OC)c3)C2=O)CC1 | 0.1 | 4.6 | 2.4 | .
OCCN1CCN(c2nc(-c3ccccc3)c3cc(Cl)ccc3n2)CC1 | 8.3 | -12.0 | -13.8 | -1.0
CCNc1nc2c(c(=O)n(Cc3ccccc3)c(=O)n2C)n1Cc1ccccc1 | -0.2 | 40.2* | 39.9 | 0.1
O=C1CCCN1CCCNc1nc2c(S(=O)(=O)c3ccccc3)nnn2c2ccc(Cl)cc12 | -1.5 | 47.8* | 36.1 | 3.0
O=C(NCC1COc2ccccc2O1)c1ccc(NC(=O)C(Cl)Cl)cc1 (stereo not given) | 0.1 | -8.0 | -2.9 | .
CCCNc1nc2c(c(=O)n(C)c(=O)n2C)n1Cc1ccc(F)cc1 | 0.1 | 40.6* | 32.5 | -0.1
Cc1c[nH]c2cccc(-c3ccccc3)c12 | -0.2 | 4.0 | -0.5 | .
Nc1nc2c(ncn2[C@@H]2O[C@H](C(=O)NCCCN3CCCC3=O)[C@@H](O)[C@H]2O)c(=O)[nH]1 | 0.0 | 45.3* | 48.9* | .
SMILES | KLK7 zymogen act | NPR2 activator | NPR1 activator | HIF activator
COc1ccccc1NC(=O)c1nc(S(=O)(=O)Cc2ccccc2)ncc1Cl | -0.2 | 1.8 | 27.3 | 634.4*
C[C@H]1[C@@H](NCc2cccs2)CC[C@@]23CCCN2C(=O)CCC[C@@H]13 | . | -4.6 | 1.5 | .
Cc1cc(N2CCN(Cc3ccc4c(c3)OCO4)CC2)n2nc(C)nc2n1 | -0.4 | -5.6 | -0.6 | .
Cc1cc(SCC(=O)N/N=C/c2ccc(O)c(O)c2O)c(C)cc1Br | 0.6 | -1.2 | -4.6 | 36.2*
O=C1OCCC1Sc1nnc(-c2ccc(Br)cc2)o1 (stereo not given) | 1.1 | 23.0 | 66.0* | -1.5
O=C(CSCC(=O)Nc1ccccc1)N/N=C/c1c(O)ccc2ccccc12 | -1.8 | -2.9 | -6.5 | 70.7*
Cc1ccc(Nc2c(-c3ccccn3)nc3cccc(C)n23)cc1 | -0.4 | 5.0 | 4.0 | 56.3*
Cc1ccc(CNC(=O)c2cc(C3CC3)nc3c2cnn3C(C)C)cc1 | -1.3 | 49.5* | 40.2* | .
CCOc1ccc(/C(O)=C2/C(=O)C(=O)N(c3ccccn3)C2c2ccc(Cl)cc2)c(C)c1 (stereo not given) | 9.2 | -1.6 | 8.2 | 0.1
COC(=O)CSc1nn(-c2ccc(F)cc2)c(=S)s1 | 0.0 | -9.9 | 40.1* | -0.4
Cc1ccccc1NC(=O)C[C@H]1CC[C@H]2[C@@H](COc3ccc(NC(=O)Nc4ccccc4)cc3C(=O)N2C)O1 | 0.3 | 3.5 | 0.7 | .
CC1(C)CC(=O)C(C=Nc2cccnc2)=C(O)C1 | -0.4 | 1.7 | 1.1 | -0.2
